From PubChem BioAssay AID624330 (Southern Research Specialized Biocontainment Screening …, 2012)
The whole screen tested about 340,000 compounds, of which about 2,100 (0.62%) were called active. A selection follows. Measured potencies and affinities stand elsewhere. Values without a mark were called inactive.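 Rule for the calls: active = first-screen hits whose inhibition reached a set limit at any dose in the follow-up dose series; inconclusive = inhibition above the set first-screen limit but never retested; inactive = the rest.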

These compounds were tested against Rac GTPase-activating protein 1 (Homo sapiens) (UniProt Q9H0H5) (assay: MgcRacGAP GTPase-activating activity inhibitors, confirmation, biochemical, ADP Hunter fluorescence, primary and confirmatory (AID 624330;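 note: fluorescence reports GDP produced by GAP-driven GTP hydrolysis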)). Settings: MgcRacGAP-stimulated Rac1 GTP hydrolysis, at 30 µM, hits give high values, GST-tagged Rac1 F28L mutant substrate.
Chain of Rac GTPase-activating protein 1 (Homo sapiens) (Q9H0H5 whole entry, looked up): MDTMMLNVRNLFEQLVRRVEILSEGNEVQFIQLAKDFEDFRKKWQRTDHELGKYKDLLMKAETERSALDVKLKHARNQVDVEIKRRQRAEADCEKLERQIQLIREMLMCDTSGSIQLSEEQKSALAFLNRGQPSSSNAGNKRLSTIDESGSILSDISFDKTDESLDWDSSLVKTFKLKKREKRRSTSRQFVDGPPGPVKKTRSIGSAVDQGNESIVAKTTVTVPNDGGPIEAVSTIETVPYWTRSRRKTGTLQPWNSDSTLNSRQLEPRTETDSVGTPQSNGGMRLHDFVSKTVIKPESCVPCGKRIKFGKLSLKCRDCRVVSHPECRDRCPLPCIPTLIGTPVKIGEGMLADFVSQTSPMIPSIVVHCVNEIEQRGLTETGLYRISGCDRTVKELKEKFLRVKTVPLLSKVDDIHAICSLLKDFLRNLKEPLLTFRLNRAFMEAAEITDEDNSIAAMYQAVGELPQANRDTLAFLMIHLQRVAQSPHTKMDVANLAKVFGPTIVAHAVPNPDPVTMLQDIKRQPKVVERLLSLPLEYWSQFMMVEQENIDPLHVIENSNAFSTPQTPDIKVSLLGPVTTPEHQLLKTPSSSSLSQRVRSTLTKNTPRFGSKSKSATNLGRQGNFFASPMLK

SMILES	inhibition [%]
CC(NCC(c1ccco1)N1CCCCC1)C(=O)NC1CCCC1 (configuration not stated)	6.01
Cc1[nH]ccc(=O)c1OCc1ccc(Cl)cc1	8.17
CCCSc1nnc2c(n1)OC(c1cccn1C)N(C(C)=O)c1ccccc1-2 (configuration not stated)	7.61
Cc1cccc(NC(=O)Nc2cnccn2)c1C	7.34
COc1cc(C(=O)NC2CCCC2)c(Br)c(OC)c1OC	11.2
Cc1ccc(C(CNS(=O)(=O)c2ccc(F)cc2)N2CCN(C)CC2)cc1 (configuration not stated)	3.73
C#CCOCCOCCOCCNc1nc(N2CCN(C(=O)[C@H]([C@@H](C)O)n3cc(CCCCN)nn3)CC2)nc(N2CCN(C(=O)[C@H](C)n3cc(CCCN=C(N)N)nn3)CC2)n1	6.19
CCOc1ncccc1C(=O)OCC(=O)c1ccc(OC)c(OC)c1	2
COc1cccc(CN2CCC(N(CCc3ccccc3)Cc3ccccc3)CC2)c1OC	22.3
CCCN1CCC(N(CCc2ccccc2)Cc2ccccc2)CC1	-10
CSc1nnc(-c2ccc(S(=O)(=O)N3CCCCC3)cc2)o1	1
CCC(C)c1ccccc1NC(=O)C(C)OC(=O)c1ccco1 (configuration not stated)	1.05
O=c1c(Cc2c(F)cccc2Cl)c(O)ccn1CC1CCCO1 (configuration not stated)	-2.7
CCOC(=O)CCc1c(C)nc2cc(-c3ccc(Cl)cc3)[nH]n2c1=O	-6.3
O=C(CCNC(=O)c1ccco1)Nc1ccc(SC(F)F)cc1	-1.92
COc1ccc(N2CCN(C(=O)CSc3nnnn3C3CC3)CC2)cc1	16.6
COc1ccc(N2CCN(C(=O)CSc3nnc(C4CC4)n3C3CC3)CC2)cc1	24.3
Cc1nnc(SCC(=O)N2CCN(c3ccccc3)CC2)n1C1CC1	5.61
O=C(CSc1nnnn1C1CC1)N1CCN(c2cccc(Cl)c2)CC1	6.11
C[C@@H]1[C@H]2CCCC[C@H]2CN(C(=O)OC(C)(C)C)[C@@H]1CC(=O)c1ccccc1	12.5
COc1ccc(CN2CCS(=O)(=O)CC2)cc1OC	-1.72

SMILES	inhibition [%]
CCOC(=O)C1CCCN(S(=O)(=O)c2ccc(Cl)nc2)C1 (configuration not stated)	0.62
CCC(=O)c1ccccc1OCCN1C(=O)NC(C)(C)C1=O	3.57
Cc1ccccc1CNCc1ccc2c(c1)OCO2	25.3
Fc1ccccc1CNCc1ccc2c(c1)OCO2	6.19
Clc1ccccc1CNCc1ccncc1	-5.2
Cc1ccc(CNCc2ccccc2Cl)cc1	3.27
CC1=C(C(=O)NC(C)CCc2ccccc2)C2(CCC(C)CC2)OC1=O (configuration not stated)	9.85
O=C(C[n+]1cccc(/C=N/O)c1)N(Cc1ccccc1)Cc1ccccc1	2.39
COc1ccc(CCNC(=O)CSc2n[nH]c(N)n2)cc1	9.27
Cc1csc(=O)n1CCC(=O)OCC(=O)Nc1ccc(S(N)(=O)=O)cc1	6.26
O=C(CCN1C(=O)[C@@H]2Cc3ccccc3CN2C1=O)NCc1ccccc1Cl	13.7
CCOc1ccc(S(=O)(=O)N2CCCC(C(=O)Nc3ccccc3)C2)cc1 (configuration not stated)	4.61
COc1ccccc1/C=C(/C(=O)OCC(=O)Nc1ccccc1C)c1ccccc1	8.5
CCc1ccc(NC(=O)COC(=O)/C(=C/c2ccccc2OC)c2ccccc2)cc1	-0.32
CCN(c1ccc(NC(=O)COC(=O)CCc2cc(OC)c(OC)c(OC)c2)cc1)C(C)C	14.8
COc1cc(CC(=O)OCC(=O)Nc2ccc3c(c2)OCO3)cc(OC)c1OC	12.4
CCN(CC)S(=O)(=O)c1ccc(NC(=O)COC(=O)CCc2cc(OC)c(OC)c(OC)c2)cc1	1.83
COc1cc(CC(=O)OCC(=O)Nc2ccc([N+](=O)[O-])cc2)cc(OC)c1OC	13.3
COc1ccc(NC(C)=O)cc1C	16.4
COCc1cc(C)n(CC(=O)Nc2ccc(N3CCOCC3)cc2)c(=O)c1C#N	1.03
Nc1c(C(=O)c2cccs2)oc2ccccc12	6.17

SMILES	inhibition [%]
Cc1ccc(C(=O)OCc2nnc(-c3ccccc3)o2)o1	6.62
COCCCn1c(=S)[nH]c2c(sc3ccccc32)c1=O	21
O=c1c2ccccc2[nH]c(=S)n1CCCN1CCOCC1	4.66
CCN(CC)S(=O)(=O)c1cc(C(=O)OCC(=O)Nc2ccc(-c3nc4ccc(C)cc4s3)cc2)ccc1F	4.33
CC(=O)Nc1nc2c(s1)CCc1ccccc1-2	8.9
COc1ccc2c(c1)-c1nc(NC(=O)c3cccs3)sc1CC2	8.83
COc1ccc2c(c1)-c1nc(NC(=O)c3ccco3)sc1CC2	8.71
Nc1nc2c(s1)COc1ccccc1-2	4.85
c1cc(CNc2ccc(N3CCOCC3)cc2)ccn1	13.9
CCc1ccc(N2CCN(C(=O)N3CCOCC3)CC2)cc1	7.01
CC(=O)c1ccc(N2CCN(C(=O)Nc3ccc(C(C)C)cc3)CC2)cc1	6.75
CCC(=O)N1CCN(c2ccc(NC(=O)COc3ccc(CC)cc3)cc2)CC1	3.4
CC(=O)N1CCN(c2ccc(NC(=O)c3ccc(Cl)cc3)cc2)CC1	4.31
CC(=O)N1CCN(c2ccc(NCc3ccc(C)s3)cc2)CC1	30.4
O=S(=O)(c1ccc(NCc2ccccc2)cc1)N1CCOCC1	5.28
Cc1ccc(CNc2ccc(N3CCOCC3)c(C(=O)O)c2)s1	6.12
Cc1cc(=O)[nH]c(NN=C2C3CC4CC(C3)CC2C4)n1	-3.7
CS(=O)(=O)NNC(=O)C1Cc2c(ccc3ccccc23)O1 (configuration not stated)	8.23
CC1CCCC(C)N1CCNC(=O)Nc1ccc(Cl)cc1 (configuration not stated)	6.73
COc1ccc(NC(=O)C2CCN(C(=O)[C@@H]3Cc4ccccc4CN3)CC2)cc1	-3.28
